Assay results as given in the supplement of paper PMC9942566.
Where a name gives a salt, the structure may show the parent alone. ± gives the standard deviation of the averaged measurements.

system: Serratia marcescens K904 PosmB-luxCDABE reporter (pMQ747); test: PosmB-lux reporter fold induction (RLU/OD600 relative to no-compound control), highest over Biolog concentrations; higher = stronger Rcs reporter activation; details: wild type K904; 4 h
Experimental: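 Serratia marcescens K904 (wild type) or its isogenic ΔrcsB mutant, carrying the Rcs-dependent PosmB-luxCDABE reporter plasmid pMQ747, was grown in LB at OD600 0.1 in Biolog Phenotype MicroArray plates PM11-20 for 4 h at 30-32°C. Each compound is present at 3-4 proprietary concentrations (not stated); per the Fig. S1 legend the value given is the highest fold over those wells. Three independent trials.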

Point of comparison: `On1ccccc1=S` [1-Hydroxy-pyridine-2-thione] (Biolog plate: PM14, well positions: C5-8), “PosmB-lux reporter fold induction” value 4.06 ± 1.3. Against it:
- O=[Si](O)O [sodium metasilicate] (Biolog plate: PM18, well positions: E1-4) — lower, 1.11 ± 0.32
- N[C@H](CO)C(=O)O [D-serine] (Biolog plate: PM17, well positions: A2-4) — within error, 2.39 ± 1.2
- O=C(OC[C@H]1O[C@@H](OC(=O)c2cc(O)c(O)c(OC(=O)c3cc(O)c(O)c(O)c3)c2)[C@H](OC(=O)c2cc(O)c(O)c(OC(=O)c3cc(O)c(O)c(O)c3)c2)[C@@H](OC(=O)c2cc(O)c(O)c(OC(=O)c3cc(O)c(O)c(O)c3)c2)[C@@H]1OC(=O)c1cc(O)c(O)c(OC(=O)c2cc(O)c(O)c(O)c2)c1)c1cc(O)c(O)c(OC(=O)c2cc(O)c(O)c(O)c2)c1 [tannic acid] (Biolog plate: PM17, well positions: F9-12) — lower, 1.5 ± 0.49
- CCc1cc(C(N)=S)ccn1 [ethionamide] (Biolog plate: PM17, well positions: B9-12) — lower, 0.853 ± 0.16
- C/C=C/C=C/C(=O)O [sorbic acid] (Biolog plate: PM16, well positions: H9-12) — lower, 2.12 ± 0.59
- CCN1CCN(C(=O)N[C@@H](C(=O)N[C@@H]2C(=O)N3[C@@H]2SC(C)(C)[C@@H]3C(=O)O)c2ccccc2)C(=O)C1=O [Piperacillin] (Biolog plate: PM14, well positions: F5-8) — within error, 3.19 ± 1.8
- CN(C)[C@@H]1C(O)=C(C(=O)NCN2CCCC2)C(=O)[C@@]2(O)C(O)=C3C(=O)c4c(O)cccc4[C@@](C)(O)[C@H]3C[C@@H]12 [Rolitetracycline] (Biolog plate: PM13, well positions: D9-12) — lower, 1.49 ± 0.23
- CN[C@@H]1[C@H](O[C@H]2[C@H](O[C@H]3[C@H](O)[C@@H](O)[C@H](NC(=N)N)[C@@H](O)[C@@H]3NC(=N)N)O[C@@H](C)[C@]2(O)CO)O[C@@H](CO)[C@H](O)[C@H]1O [dihydro-streptomycin] (Biolog plate: PM19, well positions: G5-8) — lower, 1.47 ± 0.16
- CCn1cc(C(=O)O)c(=O)c2cc(F)c(N3CCNCC3)nc21 [Enoxacin] (Biolog plate: PM11, well positions: E5-8) — lower, 2.1 ± 0.62
- Nc1ccc(S(=O)(=O)Nc2ncccn2)cc1 [Sulfadiazine] (Biolog plate: PM12, well positions: E5-8) — lower, 2.21 ± 0.27
- Cc1ccccc1C(OCCN(C)C)c1ccccc1 (stereo not given) [orphenadrine] (Biolog plate: PM20, well positions: B1-4) — within error, 2.77 ± 1.3
- CSc1ccc2c(c1)N(CCC1CCCCN1C)c1ccccc1S2 (stereo not given) [thioridazine] (Biolog plate: PM20, well positions: C1-4) — lower, 0.902 ± 0.17
- CCCCCCCCCCCC[N+](C)(C)CCOc1ccccc1 [Domiphen bromide] (Biolog plate: PM15, well positions: D5-8) — lower, 1.98 ± 0.26
- CO[C@@]1(NC(=O)Cc2cccs2)C(=O)N2C(C(=O)O)=C(COC(N)=O)CS[C@@H]21 [Cefoxitin] (Biolog plate: PM14, well positions: E1-4) — within error, 4.05 ± 0.85
- C[C@@H]1O[C@@H]1P(=O)(O)O [Phosphomycin] (Biolog plate: PM16, well positions: A5-8) — lower, 0.962 ± 0.25
- N[C@@H]1CONC1=O [D-Cycloserine] (Biolog plate: PM15, well positions: B1-4) — lower, 1.37 ± 0.23
- Cc1ccc2c(Cl)cc(Cl)c(O)c2n1 [5,7-Dichloro-8-hydroxy-quinaldine] (Biolog plate: PM15, well positions: B9-12) — within error, 2.01 ± 0.87
- CN[C@@H]1[C@H](O)[C@H](NC)[C@H]2O[C@@]3(O)C(=O)C[C@@H](C)O[C@H]3O[C@@H]2[C@H]1O [Spectinomycin] (Biolog plate: PM12, well positions: G1-4) — lower, 1.57 ± 0.26
- COc1cc(NS(=O)(=O)c2ccc(N)cc2)ncn1 [sulfamono-methoxine] (Biolog plate: PM17, well positions: C9-12) — lower, 1.35 ± 0.34
- OCC(O)CS (stereo not given) [thioglycerol] (Biolog plate: PM19, well positions: H5-8) — lower, 1.22 ± 0.31
- CCN(CC)CC(=O)Nc1c(C)cccc1C [lidocaine] (Biolog plate: PM18, well positions: D9-12) — lower, 1.37 ± 0.17
- Nc1ccc(S(N)(=O)=O)cc1 [sulfanilamide] (Biolog plate: PM16, well positions: B5-8) — lower, 0.986 ± 0.29
- CC(CN1c2ccccc2Sc2ccccc21)N(C)C (stereo not given) [Promethazine] (Biolog plate: PM14, well positions: H5-8) — within error, 4.68 ± 1.8
- NCC(=O)NO [glycine hydroxamate] (Biolog plate: PM16, well positions: H1-4) — lower, 2.05 ± 0.2
- CO/N=C(\C(=O)N[C@@H]1C(=O)N2C(C(=O)O)=C(CSc3nc(=O)c(O)nn3C)CS[C@H]12)c1csc(N)n1 [Ceftriaxone] (Biolog plate: PM11, well positions: G1-4) — lower, 1.64 ± 0.43
- O=C(N[C@H](CO)[C@H](O)c1ccc([N+](=O)[O-])cc1)C(Cl)Cl [Chloramphenicol] (Biolog plate: PM14, well positions: F1-4) — within error, 2.41 ± 1.1
- O=C(N[C@H](CO)[C@H](O)c1ccc([N+](=O)[O-])cc1)C(Cl)Cl [Chloramphenicol] (Biolog plate: PM11, well positions: F1-4) — lower, 1.4 ± 0.62
- CN(C)c1ccc(C(=C2C=CC(=[N+](C)C)C=C2)c2ccc(N(C)C)cc2)cc1 [crystal violet] (Biolog plate: PM20, well positions: E1-4) — lower, 0.912 ± 0.13
- CCN1CCN(C(=O)N[C@@H](C(=O)N[C@@H]2C(=O)N3C(C(=O)O)=C(CSc4nnnn4C)CS[C@H]23)c2ccc(O)cc2)C(=O)C1=O [cefoperazone] (Biolog plate: PM17, well positions: G9-12) — within error, 2.11 ± 0.69
- O=C(O)CN(CCOCCOCCN(CC(=O)O)CC(=O)O)CC(=O)O (Biolog plate: PM14, well positions: H1-4) — within error, 2.37 ± 0.77
- N=C(N)N [Guanidine hydrochloride] (Biolog plate: PM15, well positions: A5-8) — lower, 1.84 ± 0.099
- NC[C@@H]1O[C@H](O[C@H]2[C@@H](O)[C@H](O[C@@H]3[C@@H](O)[C@H](N)C[C@H](N)[C@H]3O[C@H]3O[C@H](CN)[C@@H](O)[C@H](O)[C@H]3N)O[C@@H]2CO)[C@H](N)[C@@H](O)[C@@H]1O [Neomycin] (Biolog plate: PM11, well positions: F9-12) — lower, 1.51 ± 0.15
- CO/N=C(\C(=O)N[C@@H]1C(=O)N2C(C(=O)O)=C(COC(N)=O)CS[C@H]12)c1ccco1 [Cefuroxime] (Biolog plate: PM13, well positions: D1-4) — lower, 1.85 ± 0.24
- Cn1c(=O)c2c(ncn2C)n(C)c1=O [caffeine] (Biolog plate: PM17, well positions: H5-8) — lower, 1.68 ± 0.37
- Cc1cc(NS(=O)(=O)c2ccc(N)cc2)no1 [Sulfa-methoxazole] (Biolog plate: PM12, well positions: G5-8) — within error, 2.26 ± 0.52
- O=c1c(O)c(-c2cc(O)c(O)c(O)c2)oc2cc(O)cc(O)c12 [myricetin] (Biolog plate: PM18, well positions: G9-12) — lower, 1.05 ± 0.13
- COc1cc(Cc2cnc(N)nc2N)cc(OC)c1OC [trimethoprim] (Biolog plate: PM16, well positions: B9-12) — within error, 1.93 ± 0.91
- CN(C)C(=O)/N=N/C(=O)N(C)C [diamide] (Biolog plate: PM16, well positions: D5-8) — lower, 1.26 ± 0.35
- NC(=O)c1cc[n+](CC2=C(C(=O)[O-])N3C(=O)[C@@H](NC(=O)[C@@H](c4ccccc4)S(=O)(=O)O)[C@H]3SC2)cc1 [cefsulodin] (Biolog plate: PM17, well positions: H1-4) — within error, 18.5 ± 17
